Screens deposited in PubChem BioAssay by National Center for Advancing Translational Sciences (NCATS).
In the library only some 21% were active in any assay of this set; here they are far more common.
TDP1 cell noCPT – qHTS for Inhibitors of human tyrosyl-DNA phosphodiesterase 1 (TDP1): qHTS in cells in absence of CPT; DT40 Tdp1-/- hTDP1 cells, no CPT, ATP luminescence, 48 h; Potency, µM (highest dose often 46.2 µM), most hits filed as inhibitors; 15% of 420,000 active; AID 686978, 2013; note: nearly all actives have a fitted effect of over 55% in size
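Readout: luminescence from CellTiter-Glo after 30 min in the dark at RT. Cells: DT40 Tdp1-/- with stable hTDP1, 400/well. Exposure: compounds alone, ≥48 hr, 37 °C.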
DRD3 agonist – agonists of human D3 dopamine receptor | 0.58% of 410,000 active | max activation, % | AID 652048 | D3R DiscoveRx beta-arrestin cells, luminescence, 90 min | P35462; in the data active = max activation above about 30%
Target sequence (P35462 whole entry, looked up): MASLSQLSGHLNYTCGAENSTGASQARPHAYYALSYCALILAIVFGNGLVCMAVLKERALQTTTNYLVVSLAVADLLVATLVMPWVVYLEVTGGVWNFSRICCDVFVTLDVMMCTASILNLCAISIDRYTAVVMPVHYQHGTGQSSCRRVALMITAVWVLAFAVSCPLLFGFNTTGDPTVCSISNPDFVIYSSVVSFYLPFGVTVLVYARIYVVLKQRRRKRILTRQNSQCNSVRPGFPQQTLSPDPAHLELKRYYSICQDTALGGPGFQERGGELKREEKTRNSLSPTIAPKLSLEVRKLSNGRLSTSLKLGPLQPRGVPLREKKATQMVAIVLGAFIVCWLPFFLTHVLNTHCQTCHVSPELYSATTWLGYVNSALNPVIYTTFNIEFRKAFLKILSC
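Agonist-mode cell screen: cells plated at 1500/well and incubated overnight at 37 °C, then exposed to library compounds for 90 min at 37 °C. Detection reagent was added for 30–60 min at room temperature, and luminescence was read.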
DRD3 antagonist – antagonists of human D3 dopamine receptor. max response, negative = inhibition, %. D3R cells, DiscoveRx beta-arrestin luminescence, antagonist mode; hits give low values. 2.5% of 360,000 active. P35462. AID 652054; in the data active = max response below about -50%; inconclusive = no clear call, values can overlap the other calls
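Cells plated overnight at 1500 cells/well, then exposed to library compounds with dopamine controls for 90 minutes at 37 degrees C. DiscoveRx reagent added for 30–60 minutes at room temperature; luminescence read, quantitative HTS format.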
DT40 TDP1 CPT – DT40-hTDP1 cell growth loss with CPT; chicken DT40 Tdp1-/-;hTDP1 cells + 20 nM CPT, ATP luminescence, 48 h; Potency, µM (highest dose often 46.2 µM), usual class: inhibitors; 12% of 420,000 active; AID 686979; note: nearly all actives have a fitted effect of over 55% in size
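Chicken DT40 Tdp1-/- cells complemented with human TDP1, 400 cells/well, exposed to compounds plus 20 nM camptothecin for at least 48 h at 37 C; viability read as ATP content by CellTiter-Glo luminescence.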
ClpP mod – qHTS Assay for Activators of ClpP. ATP-dependent Clp protease proteolytic subunit (Bacillus subtilis (strain 168)), P80244. purified B. subtilis ClpP, FRET peptide cleavage, 20 min. Potency, µM (doses to about 57.5 µM). 1.9% of 340,000 active; active = well fitted falling curve with a large enough effect; inconclusive = small, poorly fitted or top-dose-only effect; inactive = no such curve, though single readings can be large or run the other way; note: the source files actives as falling curves though it sought activators and does not explain the sign; nearly all actives have a fitted effect of over 65% in size
Target sequence (P80244 whole entry, looked up): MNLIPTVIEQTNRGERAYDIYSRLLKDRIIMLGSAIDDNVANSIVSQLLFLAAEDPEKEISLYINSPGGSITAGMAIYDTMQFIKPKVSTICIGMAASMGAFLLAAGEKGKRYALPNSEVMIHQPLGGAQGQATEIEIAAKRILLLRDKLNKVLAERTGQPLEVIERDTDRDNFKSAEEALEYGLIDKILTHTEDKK
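FRET quenching reversal measured ClpP activation: 10 microg/mL B. subtilis ClpP at pH 8 with the FRET-FV decapeptide, read at 430 nm after 320 nm excitation. The 20-min minus 0-min signal was scaled between DMSO/no-enzyme wells and ADEP (5.8 microM final).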
IL-1B inflam inh – blocks inflammasome-driven IL-1 beta release; AID 743279; activity change, % at 57.5 µM; THP-1 LPS/ATP IL-1B secretion, AlphaLISA, 16 h; hits give low values; 4.7% of 360,000 active; in the data active = activity change below about -50%; inconclusive = mostly about -30% to -49%
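THP-1 cells pretreated 1 hr with compounds (up to 57.5 uM final), then stimulated with LPS (250 ng/mL final) plus ATP (1.25 mM final); secreted IL-1B measured by AlphaLISA after 16 hr, decreased signal indicating inhibition.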
Hits are given with their value; n = inactive; u = inconclusive; x = not tested or not shown; ! = not active in a repeat. Unless noted, calls come from the whole dose curve; as a rule, active = well fitted inhibition curve with a large enough effect; inconclusive = small, poorly fitted or top-dose-only effect; inactive = flat fitted curve, though single readings scatter.

SMILES | TDP1 cell noCPT | DRD3 agonist | DRD3 antagonist | DT40 TDP1 CPT | ClpP mod | IL-1B inflam inh
CC(C)[C@H]1C(=O)N2CCC[C@H]2[C@]2(O)O[C@](NC(=O)[C@@H]3C=C4c5cccc6[nH]cc(c56)C[C@H]4N(C)C3)(C(C)C)C(=O)N12 | 5.8µM | n | n | u | n | n
COc1cc2nc(CN3CC=C(c4ccccc4)CC3)[nH]c(=O)c2cc1OC | 18µM | n | n | u | x | n
COC(=O)C1=C(c2ccc(S(C)(=O)=O)cc2)C[C@@H]2CC[C@H]1N2C(=O)NC(C)C | n | n | u | n | n | n
CN=C1CN=C(c2ccc[nH]2)c2cc(Cl)ccc2N1 | 0.11µM | x | x | 0.079µM | n | x
O=C(Nc1ccc(Br)cc1)c1ccc(Cl)c(S(=O)(=O)N2CCCCCC2)c1 | 16.4µM | n | x | u | n | x
Cc1cccc(N2CCN(C(=O)CCNS(=O)(=O)c3ccc4c(c3)oc(=O)n4C)CC2)c1C | 16µM | n | n | u | x | -67
CCOC(=O)c1nc2ccccc2c(=O)n1-c1cccc(C)c1 | u | n | n | u | n | n
CN(Cc1ccccc1)C(=C(Cl)Cl)/C(=C1/NCCN1Cc1ccc(Cl)nc1)[N+](=O)[O-] | u | n | n | u | n | u
CCOC(=O)[C@@]1(C#N)[C@@H]2C=CC(C(N)=O)=CN2[C@@H](C(N)=O)[C@@H]1c1cccc(Cl)c1 | n | n | n | n | n | n
Cc1ccc(-c2nc3ccccc3c(=O)n2-c2cccc(O)c2)cc1 | 8.2µM | n | n | 2.31µM | x | n
CCOP(=O)(Cc1cc(C(=O)CC)c(C)o1)OCC | u | n | n | n | n | n
CCOc1cc2c(cc1OCC)-n1cccc1C(c1cc(C)c(OC)cc1C)NC2 (stereo unspecified) | 7.3µM | n | n | 10µM | n | n
COc1ccc(-c2coc3c(C(=O)Nc4cc(OC)c(OC)c(OC)c4)cccc23)c(C)c1 | 3.7µM | n | n | 4.1µM | u | n
COC(=O)C1=C(c2ccc(OC(F)(F)F)cc2)C[C@@H]2CC[C@H]1N2C(=O)NCCc1ccccc1 | u | n | n | 2.9µM | n | n
CC(=O)N1CCCc2cc(S(=O)(=O)N3CCCC(C(=O)Nc4cccc(F)c4)C3)ccc21 (stereo unspecified) | u | n | n | u | n | n
CC(C)CCOC(=O)c1c(N)n(CC2CCCO2)c2nc3ccccc3nc12 (stereo unspecified) | 21µM | n | n | u | 28µM | -65
O=c1[nH]c(=O)n(C2CCCCCC2)c(O)c1C=NC1CCN(Cc2ccccc2)CC1 | u | n | -58 | n | n | u
CC(C)OS(C)(=O)=O | n | n | n | n | n | n
C=Cn1ccnc1P(O)(=S)c1nc(C)c(CCOC(C)=O)s1 (stereo unspecified) | n | n | n | n | x | n
Cc1ccc(Cl)cc1NC(=O)Cn1c(=O)oc2cc(S(=O)(=O)N3CCCCCC3)ccc21 | 16µM | n | x | 15µM | n | x
C=CCN1C(=O)NC(=O)/C(=C\c2ccc(-c3ccccc3[N+](=O)[O-])o2)C1=O | 18µM | n | n | u | x | -100
ClC(Cl)(Cl)Cl | n | n | x | n | x | x
CCn1c(P(C)(=O)O)nc2cc(NC(=O)c3ccccc3F)ccc21 | n | n | n | n | x | n
COc1cccc(CNCCc2c[nH]c3ccccc23)c1 | u | n | -54 | u | x | -78
CCOP(=O)(CCP(=O)(OCC)OCC)OCC.C[CH2][Sn]([Cl])([Cl])[CH2]C | 0.82µM | n | u | 0.731µM | n | -99.9
SMILES | TDP1 cell noCPT | DRD3 agonist | DRD3 antagonist | DT40 TDP1 CPT | ClpP mod | IL-1B inflam inh
C/C(=N\Nc1cccc2ccccc12)c1c(O)n(Cc2ccccc2)c(=O)[nH]c1=O | 21µM | n | n | 16µM | n | n
C[N+](C)(C)CCOC(=O)C(O)(c1ccccc1)c1ccccc1 | n | n | x | n | x | x
C[C@]12CC[C@H](O)CC1=CCC1C2CC[C@]2(C)C(=O)[C@H](Br)CC12 (stereo partly specified) | u | n | n | u | n | -106
CC(C)(C)NC[C@H](O)c1ccc(O)cc1Cl | n | n | x | n | x | x
COC(=O)C1C2CC[C@@H](CC1OC(=O)c1ccccc1)N2 (stereo partly specified) | n | 40.8 | n | n | n | n
CCCOC(=O)Nc1ccc([As](=O)(O)O)cc1NC(=O)OCCC | n | n | n | n | x | n
COc1ccc2c(c1)[nH]c1c(C)nccc12 | 20µM | n | u | 13µM | u | -72
CCCN1CCCC(C(=O)c2cc(C)c(OC)c(C)c2)C1 (stereo unspecified) | u | n | u | u | n | n
CCn1c(O)c(N=Nc2ccc(S(=O)(=O)N3CCOCC3)cc2)c(=O)n(CC)c1=S | n | n | -71 | n | n | -84
O=C(O)CCC(=O)N1N=C(c2c(-c3ccccc3)c3cc(Cl)ccc3[nH]c2=O)CC1c1ccco1 (stereo unspecified) | n | n | n | n | u | n
CC1(C)C(O)CC(O)[C@]2(C)C1CC(O)[C@]1(C)C2CC[C@@]2(C)C(c3ccoc3)CC3OC312 (stereo partly specified) | n | x | x | n | x | x
Cc1cc(C)c2c(c1)-c1cc(C)nn1C(c1cccnc1)N2 (stereo unspecified) | n | n | n | n | n | n
O[C@H]1CCCC[C@H]1N1CCC(c2ccccc2)CC1 | n | x | x | n | x | x
COc1cc(C)c(CNCCc2c[nH]c3ccccc23)cc1C | 7.3µM | n | n | 8.2µM | n | -72
CCCCc1nc2ccccc2c(=O)n1-c1ccccc1O | u | n | n | u | n | n
CN(C)[C@@H]1C(=O)C(C(N)=O)=C(O)[C@@]2(O)C(=O)C3=C(O)c4c(O)cccc4[C@@](C)(O)C3C[C@@H]12 (stereo partly specified) | 8.2µM | n | n | 18µM | n | n
CNCCCN1c2ccccc2CCc2ccccc21 | 25.9µM | n | -75.4 | u | n | -58.4
CCOC(=O)[C@]12Cc3ccccc3[C@H]1N(Cc1ccccc1)C(=O)c1ccccc12 | u | n | n | u | n | n
O=C(CN1CCCC2CCCCC21)c1ccc(I)cc1 (stereo unspecified) | n | x | x | n | n | x
NC(=O)CN1CCCC1=O | 2.91µM! | n | n | n | n | n
O=C(CCl)Nc1sccc1C(=O)c1ccccc1 | u | n | n | 14.6µM | x | -102.9
Cc1ccc(-n2c(O)c(/C=N/c3ncc(Br)cc3Br)c(=O)[nH]c2=O)cc1 | 9.2µM | n | n | u | x | n
O=C(NCC1=C(c2ccc3ccccc3c2)C[C@@H]2CC[C@H]1N2Cc1ccco1)c1nccs1 | 16µM | n | n | u | n | n
C=CCN1C(=O)/C(=C/c2ccc(N3CCOCC3)o2)C(=O)NC1=S | n | n | n | n | n | n
CCC[N+]12CCC(CC1)C(=C(c1ccccc1)c1ccccc1)C2 | 21µM | n | n | 15µM | n | n
